Data reported in the antibiotic and cytotoxicity screens of Wong et al. (2023).
Out of some 39,000 compounds screened, about 3,300 (8.5%) were called active. The list comes from a sample in which actives are over-represented; it also holds similar structures and randomly drawn compounds.

Each compound was assayed on HepG2 (assay: cytotoxicity call (relative viability < 0.9)). Conditions: 10 µM.

| SMILES | cytotoxicity call |
| --- | --- |
| COc1ccc(NC(=O)Nc2ccc3c(c2)C(=O)N([C@@H](C)CO)C[C@@H](C)[C@H](CN(C)S(=O)(=O)c2ccc(OC)cc2)OCCCC[C@H](C)O3)cc1 | inactive |
| Cc1ccc(S(=O)(=O)N(C)C[C@@H]2Oc3ccc(NC(=O)Nc4ccc(C(F)(F)F)cc4)cc3C(=O)N([C@H](C)CO)C[C@H]2C)cc1 | inactive |
| COC1=C2C[C@@H](C)C[C@H](OC)[C@H](O)[C@@H](C)/C=C(\C)[C@H](OC(N)=O)[C@@H](OC)/C=C\C=C(/C)C(=O)NC(=CC1=O)C2=O | active |
| C[C@H](CO)N1C[C@H](C)[C@@H](CN(C)C(=O)CN2CCOCC2)Oc2ncc(-c3cncnc3)cc2C1=O | inactive |
| Cc1cn([C@@H]2C[C@H](O)[C@@H](CO)O2)c(=O)[nH]c1=O | inactive |
| COc1ccc(S(=O)(=O)N(C)C[C@H]2Oc3ccc(NS(=O)(=O)c4ccc(C)cc4)cc3C(=O)N([C@H](C)CO)C[C@H]2C)cc1 | inactive |
| CC(C)NC(=O)Nc1ccc2c(c1)C(=O)N([C@@H](C)CO)C[C@H](C)[C@@H](CN(C)C(=O)Nc1ccccc1)OCCCC[C@@H](C)O2 | inactive |
| C[C@@H]1CN([C@H](C)CO)C(=O)c2cc(NC(=O)Nc3ccc(C(F)(F)F)cc3)ccc2O[C@@H](C)CCCCO[C@@H]1CN(C)Cc1ccccc1 | active |
| C[C@@H]1CN([C@H](C)CO)C(=O)c2cccc(NC(=O)c3ccc(-c4nccs4)cc3)c2O[C@@H]1CN(C)Cc1ccc(C(F)(F)F)cc1 | active |
| C[C@H]1CN([C@@H](C)CO)C(=O)c2cccc(NC(=O)c3ccc(-c4nccs4)cc3)c2O[C@@H]1CN(C)Cc1ccc(-c2ccccc2)cc1 | inactive |
| Cc1noc(C)c1S(=O)(=O)Nc1ccc2c(c1)C(=O)N([C@H](C)CO)C[C@@H](C)[C@H](CN(C)S(=O)(=O)c1ccccc1)O2 | inactive |
| COc1cccc(S(=O)(=O)N2[C@@H]3CC[C@@H](C3)[C@H]2c2nc3cccc(OCc4ccc(F)cc4)c3[nH]2)c1 | active |
| C[C@H](CO)N1C[C@H](C)[C@H](CN(C)S(C)(=O)=O)Oc2ccc(NC(=O)CCC(F)(F)F)cc2CC1=O | inactive |
| CCCOC(=S)N[C@H]1OC[C@@H](O)[C@@H](O)[C@@H]1O | inactive |
| CO[C@@H]1CN(C)C(=O)c2ccc(NC(=O)Nc3ccccc3F)cc2OC[C@@H](C)N(C(=O)Nc2ccccc2F)C[C@H]1C | inactive |
| C[C@@H]1CN([C@@H](C)CO)C(=O)c2cc(NC(=O)Cn3cnnn3)ccc2O[C@@H]1CN(C)C(=O)Nc1cccc2ccccc12 | inactive |
| C[C@@H]1CN([C@@H](C)CO)C(=O)c2cc(NC(=O)Nc3cccc4ccccc34)ccc2O[C@@H](C)CCCCO[C@H]1CN(C)Cc1ccncc1 | inactive |
| C[C@H]1CCCCO[C@@H](CN(C)C(=O)Nc2cccc3ccccc23)[C@@H](C)CN([C@@H](C)CO)C(=O)c2cc(NS(C)(=O)=O)ccc2O1 | inactive |
| O=C(N[C@H](c1ccc(F)cc1)c1ccc2ccccc2n1)C1CCN(CCOc2ccc(Cl)cc2)CC1 | inactive |
| Cc1noc(C)c1NC(=O)Nc1cccc2c1O[C@H](CN(C)Cc1ccc(C(F)(F)F)cc1)[C@@H](C)CN([C@H](C)CO)C2=O | inactive |
| COc1ccc(CN(C)C[C@@H]2OCCCC[C@H](C)Oc3ccc(NC(=O)Nc4ccc(OC)cc4)cc3C(=O)N([C@H](C)CO)C[C@@H]2C)cc1 | inactive |
| Cc1ccc(S(=O)(=O)Nc2ccc3c(c2)C(=O)N([C@@H](C)CO)C[C@@H](C)[C@@H](CN(C)C(=O)Nc2ccc(C(F)(F)F)cc2)OCCCC[C@H](C)O3)cc1 | inactive |

| SMILES | cytotoxicity call |
| --- | --- |
| NC[C@H]1OB(O)c2c(OCCCO)cccc21 | inactive |
| COCCC(=O)N1C[C@H]2CN(c3cnn(C)c3)C(=O)[C@@H]2C1 | inactive |
| CNCCC(Oc1ccccc1C)c1ccccc1.Cl (stereo not given) | inactive |
| CCCC(C(=O)OCCN(CC)CC)(c1ccccc1)c1ccccc1.Cl | active |
| C[C@H]1CN([C@@H](C)CO)C(=O)c2cc(C#Cc3ccncc3)cnc2O[C@H]1CN(C)C(=O)c1ccccc1F | inactive |
| C[C@H](CO)N1C[C@H](C)[C@@H](CN(C)C(=O)Nc2ccccc2)Oc2ccc(NC(=O)CCN3CCOCC3)cc2CC1=O | inactive |
| C[C@H]1CN([C@@H](C)CO)C(=O)c2cc(NC(=O)Nc3ccc4c(c3)OCO4)ccc2O[C@H]1CN(C)Cc1ccc(Cl)c(Cl)c1 | inactive |
| C[C@@H]1CCCCO[C@H](CN(C)C(=O)Nc2cccc3ccccc23)[C@H](C)CN([C@H](C)CO)C(=O)c2cc(NC(=O)Cc3ccccc3)ccc2O1 | active |
| C[C@H](CO)N1C[C@H](C)[C@@H](CN(C)Cc2ccc(Oc3ccccc3)cc2)Oc2ccc(NC(=O)Cc3ccccc3)cc2CC1=O | inactive |
| C[C@@H]1CN([C@H](C)CO)C(=O)c2cc(NC(=O)Nc3ccccc3)ccc2O[C@@H]1CN(C)S(=O)(=O)c1cn(C)cn1 | inactive |
| COc1ccc(S(=O)(=O)N[C@H]2CC[C@H](CC(=O)N3CCC(Cc4ccccc4)CC3)O[C@@H]2CO)cc1 | inactive |
| C[C@H](CO)N1C[C@H](C)[C@@H](CN(C)C(=O)NC2CCCCC2)OCCCC[C@H](C)Oc2ccc(NS(=O)(=O)c3ccc(F)cc3)cc2C1=O | inactive |
| COc1ccc(S(=O)(=O)Nc2ccc3c(c2)C(=O)N([C@@H](C)CO)C[C@H](C)[C@H](CN(C)Cc2ccc4c(c2)OCO4)OCCCC[C@@H](C)O3)cc1 | inactive |
| C/C=C/c1ccc2c(c1)O[C@@H](CN(C)S(=O)(=O)c1ccccc1OC)[C@H](C)CN([C@@H](C)CO)S2(=O)=O | inactive |
| CN(C)CC#Cc1ccc([C@H]2[C@@H](CO)N3CCCCN(C(=O)CN(C)C)C[C@@H]23)cc1 | inactive |
| C[C@H](CO)N1C[C@H](C)[C@H](CN(C)Cc2ccc(Cl)c(Cl)c2)Oc2ccc(NC(=O)Nc3ccc4c(c3)OCO4)cc2C1=O | inactive |
| Cc1ccc(S(=O)(=O)N(C)C[C@H]2OCCCC[C@H](C)Oc3ccc(NC(=O)Nc4ccc(F)cc4)cc3C(=O)N([C@@H](C)CO)C[C@H]2C)cc1 | inactive |
| O=C(N[C@@H]1CC[C@H](CCNS(=O)(=O)c2ccccc2)O[C@@H]1CO)c1cnccn1 | inactive |
| C[N+](C)(C)CCCCNC(=O)[C@@H]1C[C@@H]2C(=O)N[C@@H](CCCC[N+](C)(C)C)C(=O)N2[C@@H]1c1ccc(O)cc1 | inactive |
| C[C@@H]1CN([C@@H](C)CO)C(=O)c2cccc(NC(=O)CCCCCC(=O)Nc3ccccc3N)c2O[C@@H]1CN(C)S(=O)(=O)c1cn(C)cn1 | inactive |
| C[C@H]1CCCCO[C@H](CN(C)CC2CCCCC2)[C@@H](C)CN([C@@H](C)CO)C(=O)c2cc(NS(=O)(=O)c3ccc(Cl)cc3)ccc2O1 | inactive |
| C[C@@H]1CCCCO[C@H](CN(C)C(=O)Nc2ccc(C(F)(F)F)cc2)[C@@H](C)CN([C@@H](C)CO)C(=O)c2cc(NC(=O)c3ccccc3)ccc2O1 | inactive |

| SMILES | cytotoxicity call |
| --- | --- |
| COc1ccc(NC(=O)N(C)C[C@@H]2Oc3ccc(NC(=O)Nc4ccc(C(F)(F)F)cc4)cc3CC(=O)N([C@H](C)CO)C[C@@H]2C)cc1 | inactive |
| COc1ccc(S(=O)(=O)N(C)C[C@H]2Oc3ccc(NC(=O)c4ccncc4)cc3CC(=O)N([C@H](C)CO)C[C@@H]2C)cc1 | inactive |
| C[C@H](CO)N1C[C@H](C)[C@@H](CN(C)C(=O)Nc2cccc3ccccc23)Oc2c(NC(=O)c3nc4ccccc4s3)cccc2C1=O | active |
| C[C@H]1CN([C@@H](C)CO)C(=O)Cc2cc(NC(=O)Nc3ccc(C(F)(F)F)cc3)ccc2O[C@H]1CN(C)Cc1ccc(Oc2ccccc2)cc1 | active |
| Cc1ccc(S(=O)(=O)Nc2ccc3c(c2)C(=O)N([C@@H](C)CO)C[C@@H](C)[C@H](CN(C)CC2CCCCC2)OCCCC[C@@H](C)O3)cc1 | inactive |
| C[C@@H]1CCCCO[C@@H](CN(C)S(=O)(=O)c2ccc(Cl)cc2)[C@H](C)CN([C@@H](C)CO)C(=O)c2cc(NC(=O)c3ccncc3)ccc2O1 | inactive |
| O=C(NO)c1cn(CC(=O)N2CCC3(CC2)C(=O)NCN3c2ccccc2)nn1 | inactive |
| CC(C)NC(=O)N(C)C[C@@H]1OCc2cnnn2CCCC(=O)N([C@H](C)CO)C[C@@H]1C | inactive |
| C[C@@H]1CN([C@H](C)CO)C(=O)c2cccc(NC(=O)c3nc4ccccc4s3)c2O[C@@H]1CN(C)C(=O)Nc1cccc2ccccc12 | inactive |
| CO[C@H]1CN(C)C(=O)c2cc(NC(=O)Nc3ccccc3F)ccc2OC[C@@H](C)N(Cc2ccccc2C(=O)O)C[C@H]1C | inactive |
| C[C@@H]1CN([C@H](C)CO)C(=O)c2cc(NS(=O)(=O)c3ccc(Cl)cc3)ccc2O[C@@H]1CN(C)Cc1ccc(C(F)(F)F)cc1 | active |
| COc1ccc(CN(C)C[C@H]2OCCCC[C@@H](C)Oc3ccc(NC(=O)Nc4ccc(OC)cc4)cc3C(=O)N([C@H](C)CO)C[C@H]2C)cc1 | active |
| CCCn1nc(C)c(CN)c1C | inactive |
| Cc1noc(C)c1S(=O)(=O)N(C)C[C@H]1Oc2ccc(NS(C)(=O)=O)cc2C(=O)N([C@H](C)CO)C[C@H]1C | inactive |
| COc1ccc(C(=O)Nc2cccc(CN3C(=O)[C@@]4(O[C@@H](CC(=O)N(CCO)Cc5ccccc5)[C@H]([Si](C)(C)c5ccc(OC)cc5)[C@H]4C)c4ccccc43)c2)cc1 | active |
| CC(C)NC(=O)N(C)C[C@@H]1Oc2ccc(NC(=O)NC3CCCCC3)cc2C(=O)N([C@@H](C)CO)C[C@@H]1C | inactive |
| COC(=O)c1c[nH]c(=S)n1C | inactive |
| Cc1ccc(S(=O)(=O)N[C@@H](Cc2ccccc2)C(=O)NCCn2cc(C(=O)NO)nn2)cc1 | inactive |
| C=CCNC1=C2C[C@H](C)C[C@H](OC)[C@@H](O)[C@H](C)/C=C(\C)[C@H](OC(N)=O)[C@H](OC)/C=C/C=C(\C)C(=O)NC(=CC1=O)C2=O | active |
| COc1ccc(NC(=O)N(C)C[C@H]2Oc3c(NS(C)(=O)=O)cccc3C(=O)N([C@H](C)CO)C[C@H]2C)cc1 | inactive |
| C[C@H](CO)N1C[C@H](C)[C@H](CN(C)Cc2ccccc2)Oc2ccc(NC(=O)Nc3ccc(C(F)(F)F)cc3)cc2CC1=O | active |
